Experimental data as given in PubChem BioAssay AID2796 (The Scripps Research Institute Molecular Screening Center, 2010).
Among all 320,000 compounds or so, about 8,000 (2.5%) were called active. This is one part of a sample in which actives are shown more often than they occur. Unmarked numbers belong to inactive results. Rule as the data show it: active = activation above about 47%; inactive = the rest.

Each compound was assayed against Aryl hydrocarbon receptor (Homo sapiens) (UniProt P35869) (assay: AHR activators, primary screen, cell-based, luminescence, luciferase reporter, human (AID 2796;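 also: 0% = vehicle wells and 100% = reference agonist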)). Conditions: AHR-responsive luciferase reporter cells, at 5 µM, active compounds read high.
Sequence of Aryl hydrocarbon receptor (Homo sapiens) (P35869 whole entry, looked up): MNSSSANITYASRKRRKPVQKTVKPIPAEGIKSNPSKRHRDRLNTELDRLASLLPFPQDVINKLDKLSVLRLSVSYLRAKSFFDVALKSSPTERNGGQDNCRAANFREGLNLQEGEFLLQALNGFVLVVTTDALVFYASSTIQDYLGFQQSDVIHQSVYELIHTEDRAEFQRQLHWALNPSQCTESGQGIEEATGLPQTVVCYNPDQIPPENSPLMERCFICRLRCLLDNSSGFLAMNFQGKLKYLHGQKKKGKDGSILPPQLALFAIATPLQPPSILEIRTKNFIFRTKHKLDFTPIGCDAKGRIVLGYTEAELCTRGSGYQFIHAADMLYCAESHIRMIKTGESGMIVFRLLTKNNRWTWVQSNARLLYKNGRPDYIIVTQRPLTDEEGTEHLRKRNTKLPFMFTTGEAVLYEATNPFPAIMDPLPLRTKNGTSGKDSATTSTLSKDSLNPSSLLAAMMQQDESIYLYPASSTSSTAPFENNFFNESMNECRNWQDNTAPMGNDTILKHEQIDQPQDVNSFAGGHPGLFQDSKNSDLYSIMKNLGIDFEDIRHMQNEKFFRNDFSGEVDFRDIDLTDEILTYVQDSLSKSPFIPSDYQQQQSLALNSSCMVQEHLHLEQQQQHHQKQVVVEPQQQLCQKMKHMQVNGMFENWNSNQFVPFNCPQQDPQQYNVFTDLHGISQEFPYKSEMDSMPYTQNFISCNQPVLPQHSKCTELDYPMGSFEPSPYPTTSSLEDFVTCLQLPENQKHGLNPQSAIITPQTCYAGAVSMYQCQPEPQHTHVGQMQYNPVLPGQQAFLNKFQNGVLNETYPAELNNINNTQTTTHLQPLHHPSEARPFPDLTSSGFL
Compound `Cc1ccccc1Nc1nnc(SCC(=O)c2cc3ccccc3o2)s1` has an activation of 26.2%. With `Cc1ccc(NC(=O)c2cnc(SCC(=O)NCC3CCCO3)n(C)c2=O)cc1` (stereo not drawn) the activation was 16.3%. `CCCCOc1ccc(C(=O)NCC(=O)OCC(=O)N2CCN(S(=O)(=O)c3ccc(C)cc3C)CC2)cc1` was tested, and the activation was 0.36%. In the case of `Cc1ccc2nc(SCC(=O)NC3CCCC3)[nH]c2c1`, the activation is reported as 42.2%. Work on `O=C(Cn1cnc2c(OCc3ccccc3)ncnc21)NCCCn1ccnc1` yielded an activation of -1.22%. For `O=c1c2cc(-c3ccccc3)sc2nc2n1N=C(c1cccs1)CS2`, the activation was 58.8% (active). `Cc1ccc(C(=O)NC(=S)NCc2cccnc2)cc1` was tested, and the activation was 70.4% (active). `Cc1c(C(=O)Nc2cccc(Cl)c2)cn2c(nc3ccccc32)c1C#N` was tested, and the activation was 7.03%. In the case of `CCC(=O)c1ccc(OCC(=O)OCC(=O)N2CCc3ccccc3C2)cc1`, the activation is reported as -1.4%. For `NC(=O)C1=C[C@@H](c2csc3ccccc23)C[C@@H](OCc2ccc(CO)cc2)O1`, the activation was -0.11%. For `O=C1C2C3C=CC(C4CC34)C2C(=O)N1c1nccs1` (stereo not drawn), the activation was 0.87%. `COc1ccc(N(Cc2ccc(N(C)C)cc2)C(=O)c2ccc(S(C)(=O)=O)cc2)cc1` was tested, and the activation was -2.92%. `CCOc1ccc(C2=CC(c3ccccc3)n3ncnc3N2)cc1` (stereo not drawn) showed an activation of -3.83%. Compound `Cn1nnnc1SCC(=O)Nc1sccc1C(N)=O` has an activation of -1.01%. With `Cc1c(C(=O)Nc2ccccn2)oc2ccc(Br)cc12` the activation was 49.7% (active). With `O=C(Nc1ccc(Br)c2cccnc12)c1ccc(Cn2cc([N+](=O)[O-])cn2)o1` the activation was 52% (active). Compound `O=C(CNC(=O)c1ccc(F)cc1)c1ccccc1` has an activation of 3.71%. For `COc1ccc(NC(=O)C2COc3ccccc3O2)cc1` (stereo not drawn), the activation was 1.18%. Work on `Cc1nn(C)cc1C(=O)NNC(=S)Nc1ccc(Cl)cc1` yielded an activation of 29.1%. Compound `CCc1ccc(C(=O)OCC(=O)NCC(F)(F)F)cc1` has an activation of 1.13%. For `CCc1ccc2nc3sc(C(=O)Nc4nnc(CC)s4)c(N)c3cc2c1`, the activation was 0.59%. `CCC(=O)/C=C1\Sc2ccccc2N1CC` was tested, and the activation was 47.6% (active). In the case of `COCCNC(=O)c1ccc(S(=O)(=O)c2ccc(Cl)cc2)c(NC(C)=O)c1`, the activation is reported as 5.01%. For `O=C(O)c1cccnc1NC1CCCC1`, the activation was -0.53%. In the case of `OCCCNc1nc(-c2ccccc2)c2cc(Cl)ccc2n1`, the activation is reported as 3.68%. `O=C(Nc1ccncc1)c1ccc(Cl)c([N+](=O)[O-])c1` gave an activation of 0.64%. In the case of `CCc1nn(-c2cc(Oc3cccc4ccccc34)nc(-c3ccccc3)n2)c(N)c1C#N`, the activation is reported as 10.9%. Compound `Cc1c2cnn(-c3ccccc3)c(=O)c2c(C)n1CCCC(=O)N1CCN(C)CC1` has an activation of -2.09%. `CCCCC/C=C/C1=CC(=O)C[C@H](c2ccc(Cl)cc2)C1` showed an activation of 0.78%. `Nc1ccc(-c2nnc(-c3ccccc3)o2)cc1` showed an activation of 3.02%. For `O=C1CCN(Cc2ccc([N+](=O)[O-])cc2)CCN1[C@H](CO)Cc1ccccc1`, the activation was 0.87%. `CSc1ccccc1-c1nnc(-c2ccc(Cl)cc2)o1` was tested, and the activation was 52.9% (active). In the case of `C/C(=N\Nc1ncc(Cl)cc1Cl)c1ccc(S(=O)(=O)NCc2ccco2)cc1`, the activation is reported as 29.9%. `Cc1nc(-c2ccc(Cl)cc2)sc1C(=O)NN` showed an activation of 10.3%. In the case of `CCC1CCc2c(sc(NC(C)=O)c2C#N)C1` (stereo not drawn), the activation is reported as 1.29%. With `O=C(NCc1ccco1)c1cccn2c(=O)c3c4c(sc3nc12)CCCC4` the activation was 48.2% (active). `COc1ccc2sc(-c3ccc(S(C)(=O)=O)cc3)c(C#Cc3cncn3C)c2c1` gave an activation of 39.3%. `CCC1=C/C(=C\c2ccc3c(c2)OCO3)C(=O)S1` was tested, and the activation was 1.47%. Work on `CCOC(=O)C1CCN(C(=O)C2CCCN(S(=O)(=O)c3ccc(OC)c(Cl)c3)C2)CC1` (stereo not drawn) yielded an activation of 1.31%. `COc1ccccc1N=Cc1c(O)c2ccccc2oc1=O` was tested, and the activation was 4.13%. For `COc1ccc(-c2nc(-c3ccccc3)no2)c(OC)c1`, the activation was 70.8% (active). In the case of `O=C(O)CSc1c2c(nc3cc(C(=O)Nc4cccc(C(F)(F)F)c4)ccc13)CCCC2`, the activation is reported as -2.1%. For `CCOC(=O)c1ccc(-c2ccc(C(=O)Nc3cccnc3)o2)cc1`, the activation was 48.9% (active). In the case of `O=C(C1CCN(C2CCN(Cc3cccc4c3OCO4)CC2)CC1)N1CCOCC1`, the activation is reported as 4.05%. Compound `COC(=O)c1ccccc1NC(=O)CSc1ccccn1` has an activation of 0.37%. Work on `CCOC(=O)c1cc2c(=O)[nH]c(C(Cl)(Cl)Cl)nc2o1` yielded an activation of -0.93%. For `CN1CCN(S(=O)(=O)c2cccc(C(=O)Nc3sccc3C#N)c2)CC1`, the activation was 3.96%. With `CCOC(=O)c1c(C2CC2)csc1NC(=O)CSCc1c(C)noc1C` the activation was 74.2% (active). `CC(C)(C)C(=O)OCc1nc(-c2ccc(O)c(O)c2)cs1` showed an activation of 4.13%. In the case of `O=C(NNC(=O)c1ccc(Cl)nc1)c1ccc(Br)cc1`, the activation is reported as -2.45%. `COc1ccc(C2OCC3(CO2)SC(=O)NC3=O)cc1OC` (stereo not drawn) was tested, and the activation was 3.57%. In the case of `O=C(COc1ccc(Cl)cc1)Nc1ccccc1CO`, the activation is reported as 62.6% (active). For `CC1(C)CC(=O)C=C(c2ccc3ncccc3c2)C1`, the activation was 8.47%. For `O=C(Nc1ccccc1)c1cc2ccccc2[nH]1`, the activation was 160% (active). `CCOc1ccccc1NC(=O)COc1ccc(S(=O)(=O)N2CCCC2)cc1` was tested, and the activation was 7.9%. For `CCNC(=S)N(CCc1c(C)[nH]c2ccc(C)cc12)Cc1ccco1`, the activation was 59.4% (active). `COCCN(CCOC)S(=O)(=O)NC[C@H]1O[C@@H](n2cnc3c(N)ncnc32)[C@H](O)[C@@H]1O` was tested, and the activation was 0.98%. With `CC(=O)NS(=O)(=O)c1ccc(NC(=O)/C=C/c2ccccc2Cl)cc1` the activation was 7.35%. Compound `COc1cccc(C2c3[nH]c4ccccc4c3CCN2Cc2cccc(C)n2)c1` (stereo not drawn) has an activation of 17.2%. Work on `CC(C)N(C(=O)CSc1nnc(NC2CC2)s1)c1ccccc1` yielded an activation of 7.53%. `COc1ccccc1NC(=O)Nc1nc(CC(=O)Nc2ccccc2F)cs1` showed an activation of 25%. In the case of `COCC1CCCN(Cc2nc(-c3ccc4c(c3)OCO4)no2)C1` (stereo not drawn), the activation is reported as 52.6% (active). For `O=C(N/N=C/c1cccc(Br)c1)c1ccc(N2CCCC2=O)cc1`, the activation was -0.14%. `Nc1nonc1-n1nnc(C(=O)N/N=C/c2c[nH]c3ccccc23)c1-c1ccccc1` showed an activation of 15.2%. Compound `c1ccc(-c2cc(-c3nnc4sc(-c5ccccn5)nn34)[nH]n2)cc1` has an activation of -8.07%. For `Cc1cnc(C(=O)OCC(=O)Nc2ccc(Cl)cc2Cl)cn1`, the activation was 2.01%. Compound `CCOc1cccc(C(=O)Nc2nnc(-c3cccs3)s2)c1` has an activation of 37.1%. `CCCCc1ccc(NS(=O)(=O)c2cccc(C(=O)N3CCCN(C)CC3)c2)cc1` showed an activation of -1.46%. `COc1ccc(OC)c(-n2cc3c(=O)n(C)c(=O)n(C)c3c2)c1` was tested, and the activation was 64.9% (active). For `COc1cccc(OCc2cc(/C=N/NC(=O)c3nc(Cl)c(Cl)c(N)c3Cl)ccc2OC)c1`, the activation was 73.8% (active). Compound `CN1C(=O)/C(=C\c2ccc(-c3ccccc3)o2)SC1=S` has an activation of 6.56%. For `O=C(/C=C/c1ccccc1)N/C(=C/c1ccccc1)C(=O)Nc1ccccc1O`, the activation was 74.4% (active). `COc1ccc(C(=O)N(C)CC(O)c2ccccc2)cc1OC1CCN(C(C)=O)CC1` (stereo not drawn) showed an activation of 2.56%. `Cn1c(C(=O)NCCc2ccsc2)cc2c(=O)n(C)c3ccccc3c21` was tested, and the activation was 86.4% (active). With `CC(=O)Nc1ccc(S(=O)(=O)NCCC(=O)N2CCN(c3ccccc3Cl)CC2)cc1` the activation was 0.74%. Work on `COc1ccccc1C(=O)NCC(=O)OCC(=O)NNC(=O)c1ccc(Br)cc1` yielded an activation of 0.52%. Compound `CCOC(=O)c1cccc(NC(=O)C2CCCN(S(=O)(=O)c3cnc[nH]3)C2)c1` (stereo not drawn) has an activation of 0.81%. `COc1cccc(-n2cc(C(=O)O)c3ccccc3c2=O)c1` gave an activation of -1.78%. For `COc1ccc(/C=C/c2noc(-c3ccccc3OC(C)=O)n2)cc1`, the activation was 2.04%. In the case of `COc1ccccc1N1CCN(C(=O)C2Cc3ccccc3CN2C(=O)c2ccco2)CC1` (stereo not drawn), the activation is reported as 1.25%. Compound `COC(=O)c1sccc1NC(=O)COc1ccc(Cl)cc1` has an activation of 3.07%. `Cc1ccc(NS(=O)(=O)c2ccc(N/N=C/c3ccccc3OCC(=O)O)c([N+](=O)[O-])c2)c(C)c1` gave an activation of 2.69%. Compound `O=C(Nc1ccc2ccccc2c1)Nc1ccc2snnc2c1` has an activation of 7.08%. `CCN(c1ccccc1)S(=O)(=O)c1ccc(C(=O)Nc2ccccc2OC)cc1` gave an activation of 1.62%. `Cc1cc(C)nc(NC(=O)c2cccc([N+](=O)[O-])c2)c1` was tested, and the activation was 40.8%. In the case of `CCOC(=O)C1CN(S(=O)(=O)c2ccc(OC)cc2)c2cc(Cl)ccc2O1` (stereo not drawn), the activation is reported as 1.38%. Compound `Cc1ccc(F)cc1NC(=O)CSCc1c(C)noc1C` has an activation of -0.17%. With `CCn1nc(C)c(/C=N/NC(=O)Cc2ccc(Cl)cc2)c1C` the activation was 56.2% (active). Work on `CCCC(=O)Nc1ccc(C(=O)NCCCn2ccnc2)cc1` yielded an activation of 0.23%. In the case of `COc1cc(OC)c(C(=O)NCc2ccc3c(c2)OCO3)cc1OC`, the activation is reported as 14%. `N#Cc1ccc(C2N=C(c3ccccc3)NO2)cc1` (stereo not drawn) gave an activation of 0.8%. With `CCN1CCN(C(=O)c2cc3cc4ccc(OC)cc4nc3s2)CC1` the activation was 2.17%. `COc1cc(/C=C/C(=O)OCC(=O)NC2CC2)cc(OC)c1OC` showed an activation of 1.12%.
